Source: PubChem (National Center for Advancing Translational Sciences (NCATS))
DRD3 antagonist = D3 dopamine receptor (human) antagonism; P35462; D3R cells, DiscoveRx beta-arrestin luminescence, antagonist mode; hits give low values; max response, negative = inhibition, %; actives 2.5% (n = 360,000); in the data active = max response below about -50%; inconclusive = no clear call, values can overlap the other calls; also: % is scaled to controls: 0 for no effect and ±100 for the full control effect
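Cells plated overnight at 1500 cells/well, then exposed to library compounds with dopamine controls for 90 minutes at 37 degrees C. DiscoveRx reagent added for 30–60 minutes at room temperature; luminescence read, quantitative HTS format.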
D1 potentiator = human D1 dopamine receptor positive modulation; actives 0.036% (n = 360,000); AID 504651; potentiation, % at 10 µM; HEK293 TREx D1 cells, calcium flux, dopamine EC20 potentiation; in the data active = potentiation above about 30%; also: 0% is about no effect
Target sequence (P21728 whole entry, looked up): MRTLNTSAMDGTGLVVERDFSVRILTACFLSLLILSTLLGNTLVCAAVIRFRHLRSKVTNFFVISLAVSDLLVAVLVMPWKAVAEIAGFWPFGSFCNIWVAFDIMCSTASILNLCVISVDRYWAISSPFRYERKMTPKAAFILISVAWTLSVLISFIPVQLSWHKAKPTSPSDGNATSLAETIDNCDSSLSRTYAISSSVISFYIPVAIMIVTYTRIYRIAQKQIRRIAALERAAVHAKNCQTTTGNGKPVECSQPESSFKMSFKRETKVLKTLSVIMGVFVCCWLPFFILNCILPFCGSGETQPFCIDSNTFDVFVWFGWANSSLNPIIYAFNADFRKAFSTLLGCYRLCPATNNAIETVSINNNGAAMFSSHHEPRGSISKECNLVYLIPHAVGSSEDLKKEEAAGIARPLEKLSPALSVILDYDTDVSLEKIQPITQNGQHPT
DRD3 agonist = agonists of human D3 dopamine receptor | D3R DiscoveRx beta-arrestin cells, luminescence, 90 min | max activation, % | AID 652048 | P35462 | actives 0.58% (n = 410,000); in the data active = max activation above about 30%; also: 0% is about no effect
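Cells at 1500/well, incubated overnight, then treated with pinned compounds (dopamine as control) for 90 min at 37 degrees C. DiscoveRx reagent added for 30 - 60 minutes at room temperature; luminescence read.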
D1 antag = blocks dopamine activation of the human D1 receptor; P21728; HEK293 TREx D1 cells, calcium flux, dopamine EC80; hits give low values; activity change, negative = inhibition, % at 10 µM; actives 3.2% (n = 360,000); AID 504652; in the data active = activity change below about -30%; also: % is scaled to controls: 0 for no effect and ±100 for the full control effect
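Kinetic fluorescence of a calcium dye serves as the read-out. D1-expressing Hek293 Trex cells, induced overnight at 30 C, are exposed to compound for 180 s before an EC80 dopamine addition, then read 180 s further.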
D1 agonist = agonists of human D1 dopamine receptor; P21728; HEK293 T-REx D1 cells, calcium flux, agonist mode; activation, % at 2 µM; actives 1% (n = 360,000); AID 504660; in the data active = activation above about 30%; also: 0% is about no effect
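Inducible HEK293 T-REx D1 cells, force-coupled to calcium signalling, were plated at 4000 cells/well with tetracycline and held overnight at 30 C. After no-wash calcium dye loading, compound-evoked calcium rise over 180 s flagged agonists.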
The depositor's hits bear a star; u = inconclusive; x = no result shown. A selection: hits, their analogues and other compounds. The true share with any hit is near 6%.

SMILES	DRD3 antagonist	D1 potentiator	DRD3 agonist	D1 antag	D1 agonist
COc1cccc(CN(C)C(=O)C23CC4CC(CC(C4)C2)C3)c1	0	3	-2	-34*	2
COc1ccc(CCn2c(N)cc(=O)[nH]c2=S)cc1OC	-2	-10	-2	-10	0
CCOc1ccc(OCC(O)CN2CCc3ccccc3C2)cc1 (configuration not stated)	-98*	-3	1	4	3
O=C(CNC(=O)c1ccc2cc[nH]c2c1)OC(C(=O)Nc1cc(C(F)(F)F)ccc1Cl)c1ccccc1 (configuration not stated)	x	-2	x	-7	7
Cc1ccc(N(CC(=O)Nc2cc(C)ccc2C)S(=O)(=O)c2c(C)noc2C)cc1	x	-1	8	-5	6
CCOc1ccc(CCNC(=O)c2cn(CC)c3ccc(S(=O)(=O)N4CCc5ccccc5C4)cc3c2=O)cc1OCC	x	9	-4	-47*	0
O=C(Nc1ccc2oc(-c3cccnc3)nc2c1)c1ccc(-c2cccc(OC(F)(F)F)c2)o1	x	-1	10	-12	0
CC1CC(C)CN(CCCNC(=O)c2cc3c(s2)-c2ccccc2OC3)C1 (configuration not stated)	-19	-2	-3	1	7
Cc1ccc(-c2c(C(=O)N/N=C/c3ccoc3)nnn2-c2nonc2N)cc1	-14	1	-1	58	44*
Cc1ccc2ncccc2c1N	-22	2	-8	-63*	2
COc1ccc(-c2noc(N3CCC(C(=O)Nc4ccc(F)cc4F)CC3)n2)cc1	-12	-10	5	0	8
COc1cccc(CNC(=O)C2CCN(c3ncnc4c3nc3n4CCCCC3)CC2)c1	11	-3	7	5	0
COc1cc(CNC2CCCC2)cc(Cl)c1OCc1ccc(F)cc1	59	-6	3	4	32*
COc1ccc(S(=O)(=O)c2c(C(=O)c3ccc(C)c(C)c3)cnc3ccc(C)cc23)cc1	x	-2	0	10	9
COc1ccc(NC(=O)Cn2c(=O)ccc3cc(S(=O)(=O)N4CCCC4)ccc32)cc1Cl	x	2	-6	-5	3
COC(=O)c1cccc(NC(=S)Nc2ccc(Cl)c(Cl)c2)c1	5	-4	-14	-31*	7
CC1CN(C(=O)N2CCC(C(=O)NCc3cccs3)CC2)c2cc(Cl)ccc2O1 (configuration not stated)	x	1	4	9	1
O=C(C1=C[C@H](c2coc3ccccc3c2=O)C[C@H](OCc2ccc(CO)cc2)O1)N1CCN(Cc2ccc3c(c2)OCO3)CC1	-50*	-1	-50	10	-3
CC1=NN(c2cccc(F)c2)C(=O)/C1=C/c1ccc(N(C)C)cc1	0	-14	-1	-85*	-1
CCC(C)NCCCCOc1ccc(Cl)cc1C (configuration not stated)	-60*	-5	-11	-17	16
Cc1nc([N+](=O)[O-])c(Br)n1Cc1ccc(Cl)c(Cl)c1	-76*	-6	-15	-5	8
COc1cccc(N2CCN(c3ncnc4c3[nH]c3ccc(F)cc34)CC2C)c1 (configuration not stated)	-23	-8	4	-35*	11
CC(C)(C)c1ccc(C(=O)N2CC(=O)Nc3ccc(F)cc3C2c2ccc(F)cc2)cc1 (configuration not stated)	x	3	-13	8	8
O=C(NNC(=O)C1CC2CCC1C2)c1sc2ccccc2c1Cl (configuration not stated)	11	-5	0	-34*	3
Cc1oc(-c2ccc(Cl)cc2)nc1CN1CCC(C(=O)N2CCN(Cc3ccccc3)CC2)CC1	-77*	x	-6	-68*	33*
SMILES	DRD3 antagonist	D1 potentiator	DRD3 agonist	D1 antag	D1 agonist
CCOc1ccccc1N(C)C(=O)Cn1nc(Cc2ccncc2)c2ccccc2c1=O	x	-1	-6	3	-2
Cc1ccc(NC(=O)C2CCN(S(=O)(=O)c3ccccc3)CC2)cc1	-5	-4	-11	-25	3
Cc1cc(C(=O)COC(=O)c2ccc[nH]c2=O)c(C)n1-c1ccccc1	-23	-1	9	-6	-2
O=C(O)c1ccc(NC2=C/C(=N/S(=O)(=O)c3ccccc3)c3ccccc3C2=O)cc1	-92*	-3	-20	17	1
CCOc1ccccc1CNC(=O)C(CC)n1nc(C)c2c(C)n(-c3ccccc3)nc2c1=O (configuration not stated)	x	0	-7	0	2
CCOC(=O)C(=O)Nc1nccs1	-16	-3	1	-34*	0
COc1ccc(C(=O)Nc2ccc3oc(-c4ccc(F)cc4Cl)nc3c2)cc1	x	-3	-4	-38*	0
CCN(CC)CCNC(=O)c1ccc(Sc2ccc(C)cc2)c(NC(C)=O)c1	-88*	-4	-16	-1	1
C=C1CCN([C@@H](Cc2ccccc2)C(=O)NCc2ccc(Cl)cc2)S(=O)(=O)c2ccccc21	-56*	x	-21	x	x
O=C(CN1CCCCC1)NC(=O)NC1CCCC1	1	2	-4	-1	2
Cc1ccc(CC(NC(=O)c2ccc(C)cc2)C(=O)O)cc1 (configuration not stated)	0	x	8	x	x
COc1cc2c(C(=O)N(C)c3cc(Cl)ccc3OC)cn(CC(C)C)c(=O)c2cc1OC	x	2	-11	-6	0
CNCC[C@@H](Oc1ccc(C(F)(F)F)cc1)c1ccccc1	x	x	x	x	46*
CC(C)N1CCC1(C)C(=O)Nc1cccc2ccccc12 (configuration not stated)	6	x	8	x	x
COc1ccccc1N1CCN(CCCNc2cc(=O)n(C)c(=O)n2C)CC1	-62*	0	-3	2	-1
Cc1c(NS(C)(=O)=O)cccc1-c1nc2cccnc2s1	-51*	-5	1	3	1
COc1ccc(-c2nc3sc(CCNC(=O)C(=O)Nc4ccc(C)c(F)c4)c(C)n3n2)cc1	x	-1	9	x	0
Cc1cc2c(cc1NC(=O)c1ccccc1C)n(C)c(=O)c(=O)n2C	x	-3	5	6	0
O=C(CSc1nc2c([nH]c3ccccc32)c(=O)n1-c1ccccc1)Nc1ccccc1C(F)(F)F	x	1	-4	-8	0
O=C(Cn1c(=O)oc2cc(S(=O)(=O)N3CCCC3)ccc21)NCc1ccc(F)cc1	-12	-5	-9	14	11
CCOCCCN1C(=O)CN(C2CCCCC2)C(=O)C1c1ccc(OC)c(OC)c1 (configuration not stated)	22	-1	1	5	1
